The values below come from PubChem BioAssay.

Test [1] can be described thus: binders of probe aFSTL3 on microarray, primary screen, stem cell growth factor project, biochemical, small-molecule microarray, fluorescence 635/667 (AID 1064).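 Also: measures binding of the biotinylated anti-FSTL3 antibody to printed compounds.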 Particulars: higher = more signal.
Test [2] is described as follows: binders from COS7 lysate, DM2A8 probe, primary screen, torsin A project, cell lysate, small-molecule microarray, fluorescence 635/667 (AID 1065). Particulars: higher = more signal, COS7 lysate expressing mutant human TOR1A.
Test [3] is described as follows: binders of probe aFGF2 on microarray, primary screen, stem cell growth factor project, biochemical, small-molecule microarray, fluorescence 635/667 (AID 1067).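 Also: measures binding of biotinylated aFGF2 protein to printed compounds on slides; z-score merges feature fluorescence and signal-to-noise across triplicate slides.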 Particulars: higher = more signal.
A short description of test [4]: binders of probe aFGF10 on microarray, primary screen, stem cell growth factor project, biochemical, small-molecule microarray, fluorescence 635/667 (AID 1071).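 Also: score merges 667 nm spot intensity and signal to noise from triplicate slides.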 As to conditions: higher = more signal.
Test [5] deals with Neurogenic locus notch homolog protein 2 (Homo sapiens) (UniProt Q04721). Put plainly: Notch2 binders on small-molecule microarrays, primary screen, biochemical, small-molecule microarray, 635 nm fluorescence, stem cell growth factors (AID 1073). Particulars: Notch2 binding, higher = more signal.
Test [6] has as its target Pro-neuregulin-1, membrane-bound isoform (Homo sapiens) (UniProt Q02297). Put plainly: NRG1 binders on small-molecule microarrays, primary screen, psychiatric disease protein project, biochemical, small-molecule microarray, fluorescence 635/667 (AID 1075).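 Also: score combines 667 nm spot fluorescence with signal to noise.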 Particulars: NRG1 binding, 635 nm fluorescence, higher = more signal.
Test [7] concerns Neuregulin-1 EGF-like domain. Put plainly: binders of neuregulin-1 EGF-like domain, primary screen, biochemical, small-molecule microarray, 635 nm fluorescence (AID 1081).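 Also: binding of the protein to compounds printed on small-molecule microarray slides.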 As to conditions: small-molecule microarray binding, higher = more signal.
Test [8] is described as follows: FRG1 promoter luciferase signal modulators, primary screen, FRG1 inhibition for FSHD, cell-based, C2C12 myotubes, firefly/Renilla luciferase, luminescence (AID 1084). Particulars: higher = more signal, called active from +8 up or from −8 down.
Test [9] can be described thus: binders of probe aFST on microarray, primary screen, stem cell growth factor project, biochemical, small-molecule microarray, fluorescence 635/667 (AID 1086).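 Also: score merges 667 nm fluorescence with signal-to-noise of each printed compound spot.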 Particulars: higher = more signal.
Test [10] in a line: binders of probe aHhip on microarray, primary screen, stem cell growth factor project, biochemical, small-molecule microarray, fluorescence 635/667 (AID 1087).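 Also: score merges spot fluorescence at 667nm with spot signal to noise ratio.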 As to conditions: higher = more signal.
Test [11] relates to PRMT1 (protein arginine N-methyltransferase 1). Put plainly: PRMT1 binders on small-molecule microarrays, primary screen, biochemical, small-molecule microarray, 635 nm fluorescence (AID 1088).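 Also: binding of Prmt1 protein to compounds spotted on small-molecule microarray slides.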 Particulars: small-molecule microarray binding, higher = more signal.
The nature of test [12]: yeast growth modulation, basal conditions, primary screen, YJM789 clinical isolate, OD600, 24 h (AID 1089).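 Also: growth of clinical yeast isolate S. cerevisiae YJM 789 seeded 1000 cells per well; test concentration not given here.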 As to conditions: S. cerevisiae YJM789 growth, higher = more signal, called active from +8 up or from −8 down.
The nature of test [13]: fission yeast growth modulation, primary screen, strain 972, OD600, 24 h, no modulator (AID 1090).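 Also: basal condition with compound alone and no growth modifier present; test concentration not given here.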 Particulars: S. pombe 972 growth, higher = more signal, called active from +8 up or from −8 down.
Test [14] can be described thus: S. cerevisiae growth modulation with rapamycin, primary screen, strain BY4716, OD600, 96 h (AID 1091). Also: test concentration not given here. As to conditions: higher = more signal, called active from +8 up or from −8 down.
In test [15] the target is Torsin-1A-interacting protein 2 (Homo sapiens) (UniProt Q8NFQ8). Put plainly: LULL1 binders on small-molecule microarray, primary screen, cell lysate, human LULL1 lysate, 635/667 nm fluorescence (AID 1092).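 Also: score merges per-feature 667 nm fluorescence with signal-to-noise.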 Particulars: hLULL1 lysate binding, 635 nm fluorescence, higher = more signal.
Test [16] can be described thus: E. coli growth modulation, two-sided OD650, primary screen, E. coli filamentation project, strain DRC41, 24 h (AID 1093).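 Also: MC1000 strain lacking acrAB efflux and sulA so SOS filamentation is blocked; test concentration not given here.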 As to conditions: OD650, 24 h, higher = more signal, called active from +8 up or from −8 down.
Test [17] can be described thus: small-molecule microarray binders of probe aLefty2, primary screen, biochemical, biotinylated probe, 635/667 nm fluorescence (AID 1094).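 Also: score merges spot fluorescence near 667 nm with spot signal-to-noise ratio.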 As to conditions: higher = more signal.
Test [18] has as its system Noggin (protein binding on small-molecule microarray). Put plainly: Noggin binders on small-molecule microarray, primary screen, biochemical, 635/667 nm fluorescence (AID 1095).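 Also: score merges 667 nm feature fluorescence with signal to noise over triplicate slides.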 Particulars: 635 nm fluorescence, higher = more signal.
The target in test [19] is Neurogenic locus notch homolog protein 3 (Homo sapiens) (UniProt Q9UM47). Put plainly: NOTCH3 binders on small-molecule microarray, primary screen, biochemical, 635/667 nm fluorescence (AID 1096). Particulars: NOTCH3 binding, 635 nm fluorescence, higher = more signal.
Test [20] in a line: small-molecule microarray binders of probe aEGFR, primary screen, biochemical, biotinylated probe, 635/667 nm fluorescence (AID 1097).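 Also: probe is a biotinylated anti-EGFR antibody binding compounds printed on slides; score combines fluorescence near 667 nm and signal to noise of each spot.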 Particulars: higher = more signal.

The structures appear in SMILES notation. Activity calls are given as the source filed them.

Neurogenic locus notch homolog protein 2 (Homo sapiens), sequence (Q04721 whole entry, looked up, canonical isoform): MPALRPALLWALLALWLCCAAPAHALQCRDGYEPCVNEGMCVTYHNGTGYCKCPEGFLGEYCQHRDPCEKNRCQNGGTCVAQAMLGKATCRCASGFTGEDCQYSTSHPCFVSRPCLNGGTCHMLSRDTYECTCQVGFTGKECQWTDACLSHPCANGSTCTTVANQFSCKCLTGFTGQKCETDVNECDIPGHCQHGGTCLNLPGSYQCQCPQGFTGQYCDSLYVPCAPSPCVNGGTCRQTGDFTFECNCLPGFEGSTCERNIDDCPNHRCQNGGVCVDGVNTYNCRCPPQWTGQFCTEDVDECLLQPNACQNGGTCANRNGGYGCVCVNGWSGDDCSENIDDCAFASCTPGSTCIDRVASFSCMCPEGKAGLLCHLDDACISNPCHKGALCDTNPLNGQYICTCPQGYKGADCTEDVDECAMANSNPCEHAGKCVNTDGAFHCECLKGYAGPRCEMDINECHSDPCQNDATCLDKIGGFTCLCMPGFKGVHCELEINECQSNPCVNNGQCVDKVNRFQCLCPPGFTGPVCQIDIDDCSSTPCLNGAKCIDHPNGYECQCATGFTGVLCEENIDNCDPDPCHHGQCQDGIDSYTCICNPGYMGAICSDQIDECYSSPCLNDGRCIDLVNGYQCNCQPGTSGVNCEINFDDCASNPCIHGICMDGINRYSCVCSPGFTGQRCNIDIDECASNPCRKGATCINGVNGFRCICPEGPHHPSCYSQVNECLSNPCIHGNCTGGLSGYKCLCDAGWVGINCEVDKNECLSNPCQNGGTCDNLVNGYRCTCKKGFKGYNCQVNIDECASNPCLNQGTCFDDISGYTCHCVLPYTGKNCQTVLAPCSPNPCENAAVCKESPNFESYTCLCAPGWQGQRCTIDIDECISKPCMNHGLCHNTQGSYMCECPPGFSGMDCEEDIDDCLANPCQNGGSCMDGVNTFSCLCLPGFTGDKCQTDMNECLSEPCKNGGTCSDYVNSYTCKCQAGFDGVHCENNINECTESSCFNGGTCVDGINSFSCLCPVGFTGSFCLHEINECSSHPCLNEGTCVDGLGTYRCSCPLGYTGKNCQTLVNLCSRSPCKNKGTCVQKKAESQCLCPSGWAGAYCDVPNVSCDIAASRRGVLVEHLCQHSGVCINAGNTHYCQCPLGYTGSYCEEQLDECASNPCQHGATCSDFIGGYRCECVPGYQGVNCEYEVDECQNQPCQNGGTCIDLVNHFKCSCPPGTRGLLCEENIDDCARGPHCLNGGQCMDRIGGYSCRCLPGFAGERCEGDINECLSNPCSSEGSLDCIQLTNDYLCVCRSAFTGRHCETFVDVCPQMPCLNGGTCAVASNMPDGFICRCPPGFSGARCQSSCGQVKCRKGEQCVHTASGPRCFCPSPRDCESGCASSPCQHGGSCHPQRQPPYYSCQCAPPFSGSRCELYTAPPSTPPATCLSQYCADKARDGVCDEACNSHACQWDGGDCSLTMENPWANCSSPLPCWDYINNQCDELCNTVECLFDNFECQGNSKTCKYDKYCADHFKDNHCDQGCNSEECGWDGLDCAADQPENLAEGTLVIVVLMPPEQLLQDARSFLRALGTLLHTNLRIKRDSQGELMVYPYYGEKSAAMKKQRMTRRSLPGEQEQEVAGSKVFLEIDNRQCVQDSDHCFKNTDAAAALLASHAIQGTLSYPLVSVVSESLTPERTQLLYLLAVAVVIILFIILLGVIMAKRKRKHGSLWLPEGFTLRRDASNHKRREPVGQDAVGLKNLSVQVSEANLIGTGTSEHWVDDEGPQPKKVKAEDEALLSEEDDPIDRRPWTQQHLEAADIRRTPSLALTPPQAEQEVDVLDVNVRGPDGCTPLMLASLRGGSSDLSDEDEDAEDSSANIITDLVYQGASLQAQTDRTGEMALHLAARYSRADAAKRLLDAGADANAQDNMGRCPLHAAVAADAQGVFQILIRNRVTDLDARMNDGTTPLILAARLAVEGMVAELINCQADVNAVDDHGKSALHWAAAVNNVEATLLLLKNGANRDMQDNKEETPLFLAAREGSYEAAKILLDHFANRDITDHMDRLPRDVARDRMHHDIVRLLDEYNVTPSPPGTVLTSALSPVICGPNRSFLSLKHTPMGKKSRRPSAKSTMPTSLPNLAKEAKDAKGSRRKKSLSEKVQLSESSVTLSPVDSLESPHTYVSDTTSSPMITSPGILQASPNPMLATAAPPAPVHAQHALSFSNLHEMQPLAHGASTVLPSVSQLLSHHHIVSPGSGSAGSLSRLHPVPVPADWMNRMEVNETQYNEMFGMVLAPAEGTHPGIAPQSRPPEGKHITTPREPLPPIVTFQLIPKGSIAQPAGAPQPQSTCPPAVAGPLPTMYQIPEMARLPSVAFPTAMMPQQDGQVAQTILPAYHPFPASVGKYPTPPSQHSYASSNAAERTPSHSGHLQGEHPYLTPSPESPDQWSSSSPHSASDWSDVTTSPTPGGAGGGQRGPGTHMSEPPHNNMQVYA
Pro-neuregulin-1, membrane-bound isoform (Homo sapiens), sequence (Q02297 whole entry, looked up, the tested form may be a part, canonical isoform): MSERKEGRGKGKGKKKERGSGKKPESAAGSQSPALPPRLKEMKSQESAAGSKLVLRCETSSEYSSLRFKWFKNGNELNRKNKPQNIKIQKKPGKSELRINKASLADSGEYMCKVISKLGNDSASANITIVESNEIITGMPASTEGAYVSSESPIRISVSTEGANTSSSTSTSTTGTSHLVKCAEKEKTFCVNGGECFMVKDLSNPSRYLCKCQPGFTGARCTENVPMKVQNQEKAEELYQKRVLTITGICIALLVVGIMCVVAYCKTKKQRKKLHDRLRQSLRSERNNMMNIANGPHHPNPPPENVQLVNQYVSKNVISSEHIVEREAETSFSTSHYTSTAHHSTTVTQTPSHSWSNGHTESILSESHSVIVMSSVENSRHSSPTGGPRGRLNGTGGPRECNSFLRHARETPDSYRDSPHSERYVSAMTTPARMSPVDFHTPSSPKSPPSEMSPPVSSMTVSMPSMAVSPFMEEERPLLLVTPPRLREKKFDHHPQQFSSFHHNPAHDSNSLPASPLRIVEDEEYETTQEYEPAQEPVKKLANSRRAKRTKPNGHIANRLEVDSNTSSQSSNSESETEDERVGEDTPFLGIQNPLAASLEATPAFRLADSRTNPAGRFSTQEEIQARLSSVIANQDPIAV
Torsin-1A-interacting protein 2 (Homo sapiens), sequence (Q8NFQ8 whole entry, looked up): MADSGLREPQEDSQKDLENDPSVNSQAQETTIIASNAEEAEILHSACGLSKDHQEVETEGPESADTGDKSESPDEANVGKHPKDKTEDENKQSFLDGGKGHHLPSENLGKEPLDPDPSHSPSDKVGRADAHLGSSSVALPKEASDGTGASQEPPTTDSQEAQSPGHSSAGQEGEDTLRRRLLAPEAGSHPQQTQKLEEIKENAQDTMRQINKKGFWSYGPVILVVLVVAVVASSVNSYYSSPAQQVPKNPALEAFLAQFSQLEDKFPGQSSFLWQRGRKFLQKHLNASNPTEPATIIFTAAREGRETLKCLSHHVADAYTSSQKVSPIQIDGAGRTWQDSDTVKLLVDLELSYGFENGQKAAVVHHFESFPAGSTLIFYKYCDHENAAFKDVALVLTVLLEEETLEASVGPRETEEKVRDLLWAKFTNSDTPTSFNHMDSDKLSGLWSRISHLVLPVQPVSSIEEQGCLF

For `CCCCCCC#C[Si](O[C@H](c1ccccc1)c1cn([C@H](C)c2ccccc2)nn1)(C(C)C)C(C)C`, the composite z-score in test [1] was -0.0028; in test [2], 0.247; in test [3], -0.083; in [4], 0.291; in test [5], 0.315; in test [6], 0.114. Also, the composite z-score in test [7] is -0.333; in test [9], -0.495; in test [10] it was 0.0147; in test [11] it was 0.789; in test [15], 0.828; in test [17], -0.211. For the same molecule, the composite z-score in [18] was 0.476; in test [19] it was 0.579; in test [20], -0.099. Further, the z-score in [8] is -0.532 (inactive); in [12], -0.285 (inactive); in [13] it was 0.994 (inactive); in [14] it was -0.0401 (inactive); in test [16], 1.33 (inactive).
On to `CCCC[C@H]1C[C@@H]1[C@@H]1N(P(=O)(c2ccccc2)c2ccccc2)[C@](CO)(c2ccccc2)CC12CC2`, for which the composite z-score is 0.488 in test [1]; -0.363 in test [2]; 0.0231 in [3]; 0.106 in [4]; 1.44 in test [5]; 0.936 in test [6]. In addition, the composite z-score was 1.05 in [7]; 1.03 in test [9]; 0.235 in test [10]; -0.153 in test [11]; 2.51 in [15]; 0.325 in test [17]. For the same molecule, the results for the composite z-score in [18], in test [19] and in test [20] were -0.686, -0.318 and 0.0585, respectively. Further, the z-score is 0.273 (inactive) in [8]; -0.485 (inactive) in test [12]; -0.485 (inactive) in test [13]; 5.22 (inactive) in test [14]; -1.08 (inactive) in test [16].
For the molecule `COCCOC(=O)N1C(=O)[C@@]2(c3cc(C#CCC(C(=O)OC)C(=O)OC)ccc31)[C@H](c1ccccc1OCCO)N1[C@H](c3ccccc3)[C@H](c3ccccc3)OC(=O)[C@H]1[C@@H]2C(=O)Nc1nc2ccccc2s1`, the composite z-score in test [1] was -0.144; in test [2] it was 1.2; in [3], -0.0335; in test [4], 1.19; in test [5] it was 1.2; in test [6] it was 1.37. Further, the composite z-score came to 1.06 in test [7]; 0.417 in test [9]; 0.417 in [10]; 1.5 in [11]; 2.22 in test [15]; 0.0416 in test [17]. For the same molecule, the composite z-score in [18] turned out to be 1.05; in test [19] it was 1.05; in test [20], 0.0632. The z-score in test [8] was 0.0053 (inactive); in test [12] it was -1.03 (inactive); in test [13], -0.573 (inactive); in [14], 1.95 (inactive); in test [16], 4.28 (inactive).
As for `CCCC[C@H]1OB(O)C[C@H]2C1=C(COc1ccccc1)C[C@H]1C(=O)N(Cc3ccccc3)C(=O)[C@H]12`, the composite z-score is -0.331 in test [1]; -0.413 in test [2]; -0.0434 in test [3]; 0.418 in test [4]; 0.0238 in test [5]; 0.117 in test [6]. Besides, the composite z-score in test [7] is 1.07; in test [9], -0.0344; in test [10] it was 0.0623; in test [11], 0.385; in test [15], 1.33; in test [17] it was -0.121. Further, the composite z-score in test [18] was 1.51; in test [19], 0.862; in test [20], -0.0828. Moreover, the z-score in test [8] is 0.132 (inactive); in test [12] it was -1.87 (inactive); in test [13], -1.54 (inactive); in [14], -1.6 (inactive); in test [16], 0.194 (inactive).
Consider `C=CCC(OC(C)=O)[C@@H]1[C@@H](N(Cc2ccc(-c3cccc(C(F)(F)F)c3)o2)C(=O)c2ccc(C)cc2)c2cc(OCCCO)ccc2N1C(=O)c1ccc2ccccc2n1` (stereo not given in full), for which the composite z-score is 0.172 in test [1]; 0.0875 in [2]; -0.036 in test [3]; 0.515 in test [4]; 0.126 in [5]; 0.147 in [6]. The composite z-score in test [7] is 0.118; in [9] it was 0.361; in test [10], 0.0373; in test [11], -0.0077; in test [15] it was 0.42; in test [17], -0.0286. The composite z-score in [18] was 0.605; in [19], 0.309; in test [20], -0.147. Moreover, the z-score in test [8] is -0.352 (inactive); in [12], -0.269 (inactive); in test [13], -0.546 (inactive); in test [14], 0.28 (inactive); in test [16], 1.44 (inactive).
